Data: PubChem BioAssay
The source made the active and inactive calls. Unless noted, the rule behind the calls is not given here.

Tests used:
[1] = HepG2 liver cancer cell viability effects, profiling panel, resazurin fluorescence, 24 h, PK04 Diversity Set (AID 1172); details: higher = more signal; note: test concentration not given here
[2] = basal S. cerevisiae growth modulation, no modifier, primary screen, OD600, strain BY4716, 24 h, basal condition (AID 1173); details: OD600, 24 h, higher = more signal, called active from +8 up or from −8 down
[3] = MM1S myeloma cell viability, profiling panel, resazurin fluorescence, basal, 24 h, PK04 Diversity Set (AID 1174); details: higher = more signal, called active from +8 up or from −8 down;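 note: MM1S multiple myeloma cell line; test concentration not given here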
[4] = biological target: Dihydroorotate dehydrogenase (quinone), mitochondrial (Plasmodium falciparum (isolate 3D7)) (UniProt Q08210); test: PfDHODH enzyme inhibitors, primary screen, biochemical, C-terminal His tag, absorbance 600 nm (AID 1175); details: DCIP absorbance 600 nm, higher = more signal, called active from +8 up or from −8 down;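 note: recombinant parasite enzyme with a five histidine tag at its C terminus; test concentration not given here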
Sequence of Dihydroorotate dehydrogenase (quinone), mitochondrial (Plasmodium falciparum (isolate 3D7)) (Q08210 whole entry, looked up): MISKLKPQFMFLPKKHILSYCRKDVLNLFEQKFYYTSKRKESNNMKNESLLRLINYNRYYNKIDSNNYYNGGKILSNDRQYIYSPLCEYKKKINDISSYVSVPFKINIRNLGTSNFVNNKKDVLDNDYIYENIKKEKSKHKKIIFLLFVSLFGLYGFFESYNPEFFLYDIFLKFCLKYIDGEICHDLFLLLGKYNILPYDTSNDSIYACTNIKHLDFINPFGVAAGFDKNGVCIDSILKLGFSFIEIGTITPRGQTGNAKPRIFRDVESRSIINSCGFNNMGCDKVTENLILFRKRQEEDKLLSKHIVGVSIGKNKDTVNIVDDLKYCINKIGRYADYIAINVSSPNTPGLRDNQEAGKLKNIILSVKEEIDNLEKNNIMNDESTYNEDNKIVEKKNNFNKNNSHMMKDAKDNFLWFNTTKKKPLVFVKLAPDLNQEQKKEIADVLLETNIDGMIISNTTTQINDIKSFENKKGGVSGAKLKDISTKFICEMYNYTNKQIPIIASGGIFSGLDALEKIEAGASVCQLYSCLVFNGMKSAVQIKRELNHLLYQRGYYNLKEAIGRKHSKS

[5] = P. aeruginosa biofilm formation inhibitors, primary screen, strain PAO1, LB-PBS medium, absorbance 600 nm (AID 1176); note: test concentration not given here; details: P. aeruginosa PAO1 growth/biofilm, A600, 12 h; higher = more signal
[6] = S. cerevisiae RM11-1a growth modifiers, primary screen, strain RM11-1a, OD600, basal, 24 h (AID 1177); details: OD600, 24 h, higher = more signal, called active from +8 up or from −8 down;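 note: cultures grown under basal conditions with no added stressor; test concentration not given here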
[7] = E. coli acrAB mutant growth effects, primary screen, E. coli filamentation inducers, strain DRC39, OD650, 24 h (AID 1178); details: higher = more signal, called active from +8 up or from −8 down;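 note: growth measured as culture turbidity by optical density at 650 nm; test concentration not given here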
[8] = E. coli acrAB mutant growth effects, primary screen, E. coli filamentation inducers, strain DRC39, OD650, 48 h (AID 1179);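 note: screen aims at cell division blockers that make cells filament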; details: E. coli DRC39 delta-acrAB growth, higher = more signal, called active from +8 up or from −8 down
[9] = RPMI8226 myeloma cell viability, profiling panel, resazurin fluorescence, basal, 24 h, PK04 Diversity Set (AID 1180); details: higher = more signal;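 note: RPMI8826 multiple myeloma cell line at 5000 cells per well; test concentration not given here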
[10] = biological target: E3 ubiquitin-protein ligase XIAP (Homo sapiens) (UniProt P98170); test: XIAP binders, primary screen, biophysical, small-molecule microarray, fluorescence 635 nm (AID 1181); details: small-molecule microarray binding, higher = more signal;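 note: score merges 667 nm emission and signal to noise over triplicate slides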
Sequence of E3 ubiquitin-protein ligase XIAP (Homo sapiens) (P98170 whole entry, looked up): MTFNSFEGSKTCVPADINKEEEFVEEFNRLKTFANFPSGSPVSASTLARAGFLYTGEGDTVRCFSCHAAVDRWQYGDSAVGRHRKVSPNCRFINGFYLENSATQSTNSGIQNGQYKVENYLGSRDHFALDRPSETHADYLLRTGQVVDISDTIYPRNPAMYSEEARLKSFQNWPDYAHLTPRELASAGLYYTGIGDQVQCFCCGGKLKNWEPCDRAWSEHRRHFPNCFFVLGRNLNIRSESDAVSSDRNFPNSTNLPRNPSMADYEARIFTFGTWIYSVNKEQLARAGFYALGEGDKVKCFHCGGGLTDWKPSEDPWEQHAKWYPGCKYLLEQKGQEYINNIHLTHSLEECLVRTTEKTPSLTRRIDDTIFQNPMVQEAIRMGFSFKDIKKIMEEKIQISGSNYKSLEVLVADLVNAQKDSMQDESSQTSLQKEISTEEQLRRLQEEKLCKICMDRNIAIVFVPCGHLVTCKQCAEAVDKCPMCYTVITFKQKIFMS

Row | Structure (SMILES) | z-score [1] | z-score [2] | z-score [3] | composite z-score [4] | z-score [5] | z-score [6] | z-score [7] | z-score [8] | z-score [9] | composite z-score [10]
1 | CC(C)N1C(=O)C[C@@](C(=O)NCc2ccccc2)(c2ccc([N+](=O)[O-])cc2)[C@H]1c1ccc(CO)cc1 | 0.222 | -0.228 (inactive) | 0.0372 (inactive) | 0.41 (inactive) | -0.0528 (inactive) | 0.131 (inactive) | 0.531 (inactive) | 1.23 (inactive) | 1.26 | -0.0543
2 | CC(C)C[C@@H]1NC(=O)[C@H]2C[C@@H](C(=O)NCCCCCNC(=O)CS)[C@@H](c3cccc(OCCO)c3)N2C1=O | 0.265 | -0.45 (inactive) | -0.229 (inactive) | 0.0225 (inactive) | 0.326 (inactive) | -0.0734 (inactive) | 0.346 (inactive) | -0.663 (inactive) | -0.492 | 0.379
3 | C#CCN(C(/C=C/c1ccccc1)CO)C(C(=O)O)c1ccccc1 (stereo not given) | -0.589 | -2.64 (inactive) | 0.274 (inactive) | -3.17 (inactive) | -0.565 (inactive) | -0.643 (inactive) | 1.6 (inactive) | -0.198 (inactive) | -0.0777 | -0.175
4 | CCCNC(=O)[C@@]1(c2ccc([N+](=O)[O-])cc2)CC(=O)N(CC23CC4CC(CC(C4)C2)C3)[C@@H]1c1ccc(CO)cc1 | -1.8 | 1.07 (inactive) | -3.32 (inactive) | -0.225 (inactive) | 0.416 (inactive) | 1.05 (inactive) | -0.421 (inactive) | -0.391 (inactive) | -3.71 | 0.182
5 | CC(C)N1CC=CC23O[C@@H]4C=CCOC(=O)[C@@H]4[C@H]2C(=O)N(CCO)[C@@H]3C1=O (stereo not given in full) | 0.545 | 0.684 (inactive) | 0.813 (inactive) | -1.12 (inactive) | 0.0683 (inactive) | 0.445 (inactive) | 0.173 (inactive) | 0.0539 (inactive) | 0.393 | 0.0368
6 | COc1ccc([Si](C)(C)[C@@H]2[C@@H](CCn3cc([C@H](O)c4ccccc4)nn3)O[C@]3(C(=O)N(Cc4ccc(N5C(=O)c6cccc7cccc5c67)cc4)c4ccccc43)[C@H]2C)cc1 | -0.651 | -0.349 (inactive) | -1.66 (inactive) | -0.609 (inactive) | 0.65 (inactive) | -0.0915 (inactive) | 0.954 (inactive) | 0.453 (inactive) | -1.01 | -0.157
7 | O=C1C2C=CC(C(O)c3ccc(-c4ccccc4)s3)N(n3cnnc3)C2C(=O)N1Cc1ccccc1 (stereo not given) | -0.295 | 1.07 (inactive) | -0.559 (inactive) | 0.267 (inactive) | 0.092 (inactive) | 0.766 (inactive) | -0.27 (inactive) | -0.0301 (inactive) | -0.259 | 0.296
8 | [N-]=[N+]=NCc1ccccc1C[C@]1(C(=O)O)N=C(c2ccc(OCCCO)cc2)O[C@H]1c1ccccc1 | 0.922 | -2.17 (inactive) | 0.111 (inactive) | 0.732 (inactive) | 0.755 (inactive) | -0.923 (inactive) | -0.168 (inactive) | -0.429 (inactive) | 0.525 | -0.0482
9 | COc1ccc(C(=O)Nc2cccc(CN3C(=O)[C@]4(O[C@H](CC(=O)N5CCC[C@H]5CO)[C@@H]([Si](C)(C)c5ccc(OC)cc5)[C@@H]4C)c4ccccc43)c2)cc1 | -1.72 | -0.268 (inactive) | -2.7 (inactive) | -2.54 (inactive) | 0.0943 (inactive) | 0.312 (inactive) | 0.951 (inactive) | 0.441 (inactive) | -4.84 | -0.0998
10 | CCOC(=O)C[C@H]1[C@H](OC(=O)c2ccc(-c3ccccc3)cc2)[C@@H](NC(=O)c2ccc3ccccc3c2)c2cc(OCCCO)ccc2N1C(=O)Cc1ccc(OC)cc1 | 0.339 | -0.461 (inactive) | 0.158 (inactive) | -0.173 (inactive) | -0.501 (inactive) | -0.169 (inactive) | 0.281 (inactive) | 0.454 (inactive) | 0.507 | 0.144
11 | CCOC(=O)C[C@H]1[C@H](OC(=O)c2ccc(-c3ccccc3)cc2)[C@@H](NC(=O)c2ccc(-c3ccccc3)cc2)c2cc(OCCCO)ccc2N1C(=O)Cc1ccc(OC)cc1 | -0.0995 | 0.353 (inactive) | -0.26 (inactive) | -0.432 (inactive) | 0.432 (inactive) | 0.0873 (inactive) | 0.39 (inactive) | 0.372 (inactive) | -0.361 | -0.123
